The source of these data is publication PMC4336329 (PLoS ONE, 2015).

The campaign covered roughly 310,000 compounds. About 14,000 (4.5%) showed an effect of 50% or more. The effect is printed as a negative number. Shown is part of a subset that was picked to be rich in strong results.
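Further: peak tail current of the secondary pulse compared with the same well before compound.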

In this experiment the target is human ether-à-go-go-related gene (hERG) potassium channel (human, UniProt Q12809). The experiment in a line: primary screen, population patch clamp on CHO cells stably expressing hERG; higher = less effect of the substance.
human ether-à-go-go-related gene (hERG) potassium channel, sequence (Q12809 whole entry, looked up): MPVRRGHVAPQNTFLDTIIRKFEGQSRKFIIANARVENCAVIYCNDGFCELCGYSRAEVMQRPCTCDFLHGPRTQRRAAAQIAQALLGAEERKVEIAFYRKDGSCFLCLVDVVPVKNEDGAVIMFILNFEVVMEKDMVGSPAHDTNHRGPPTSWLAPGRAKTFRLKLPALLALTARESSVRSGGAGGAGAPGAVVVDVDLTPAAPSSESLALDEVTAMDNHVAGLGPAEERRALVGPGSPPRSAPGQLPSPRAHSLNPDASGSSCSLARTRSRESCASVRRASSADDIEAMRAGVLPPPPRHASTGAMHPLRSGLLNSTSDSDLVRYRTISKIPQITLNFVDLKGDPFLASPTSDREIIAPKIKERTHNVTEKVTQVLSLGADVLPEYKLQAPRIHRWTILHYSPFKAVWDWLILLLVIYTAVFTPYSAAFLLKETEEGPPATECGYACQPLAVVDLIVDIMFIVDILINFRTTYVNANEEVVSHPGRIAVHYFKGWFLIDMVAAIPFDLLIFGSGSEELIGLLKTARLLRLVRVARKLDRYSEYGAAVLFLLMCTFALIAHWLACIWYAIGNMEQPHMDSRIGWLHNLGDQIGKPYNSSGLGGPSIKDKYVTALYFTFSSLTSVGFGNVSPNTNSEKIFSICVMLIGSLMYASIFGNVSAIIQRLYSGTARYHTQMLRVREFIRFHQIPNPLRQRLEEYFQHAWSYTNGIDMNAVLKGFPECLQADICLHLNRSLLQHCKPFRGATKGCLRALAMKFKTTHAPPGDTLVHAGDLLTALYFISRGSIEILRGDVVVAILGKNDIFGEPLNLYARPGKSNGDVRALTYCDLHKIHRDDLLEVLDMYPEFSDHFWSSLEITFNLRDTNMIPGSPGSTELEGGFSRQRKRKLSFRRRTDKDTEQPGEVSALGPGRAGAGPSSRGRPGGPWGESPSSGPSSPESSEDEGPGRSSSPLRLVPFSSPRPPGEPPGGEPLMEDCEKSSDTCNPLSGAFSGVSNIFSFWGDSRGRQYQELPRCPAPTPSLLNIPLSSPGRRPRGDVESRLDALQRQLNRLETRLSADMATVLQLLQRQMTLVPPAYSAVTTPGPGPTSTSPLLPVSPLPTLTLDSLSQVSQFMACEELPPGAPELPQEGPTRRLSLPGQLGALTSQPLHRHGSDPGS
For `Cc1ccc(N2CC(C(=O)OCC(=O)C(C)(C)C)CC2=O)cc1` (stereo not drawn), the “hERG current change (%, negative = inhibition) at 10uM” value was -4.69%.

In the case of `CC(C)(C)c1ccc(C(=O)N/C(=C\c2cccs2)C(=O)N2CCOCC2)cc1`, the “hERG current change (%, negative = inhibition) at 10uM” value is listed as -7.22%. With `COc1ccc(-n2c(O)c(C=NCCCn3ccnc3)c(=O)[nH]c2=O)cc1` the figure was 14.1%; with `CN(CCOc1ccccc1)C(=O)CCc1c[nH]c2ccccc12.Cl`, -0.585%. Then `O=C1C=C(c2ccccc2)C(=O)N1Nc1ccccc1`, with -77.2%; and `O=c1c2cc(N3CCOCC3)ccc2[nH]c(=S)n1CCCN1CCCCCC1`, with -17%. For the compound `COc1ccc(C2c3ccc(O)cc3Oc3ncn(CC(C)C)c(=N)c32)cc1` (stereo not drawn), the “hERG current change (%, negative = inhibition) at 10uM” value is reported as -69.8%. Regarding `c1ccc(CCC2CCCCN2Cc2nc(-c3ccc4c(c3)OCO4)no2)nc1` (stereo not drawn), the “hERG current change (%, negative = inhibition) at 10uM” value is -55.7%. As for `COc1ccc(NC(=S)N(CCN2CCCCC2)Cc2ccco2)cc1`, the “hERG current change (%, negative = inhibition) at 10uM” value is listed as -57.5%.

With `CCC(C)[C@H](N)c1nnc(SCC(=O)Nc2cccc(Cl)c2)o1.Cl` (stereo partly drawn), the “hERG current change (%, negative = inhibition) at 10uM” value is -15.6%. On to `CC(Cc1ccccc1)[n+]1cc(/N=C(\[O-])Nc2ccccc2)on1` (stereo not drawn), for which the “hERG current change (%, negative = inhibition) at 10uM” value is -17.4%. As to `Cc1nc(SCn2nnc3ccccc3c2=O)nc(C)c1C`, the “hERG current change (%, negative = inhibition) at 10uM” value amounted to -12.3%.

On to `CCN(c1ccc(NC(=O)CSCc2c(C)noc2C)cc1)C(C)C`, for which the “hERG current change (%, negative = inhibition) at 10uM” value was found to be -7.72%. Then `COc1ccc(S(=O)(=O)NCc2ccccn2)cc1NC(=O)c1ccccc1`, with 8.45%. Then `COc1ccc(C(=O)Nc2ccccc2N2CCN(C(=O)C(C)C)CC2)cc1Cl`, with -30.9%. Then `CN(C)C=O.COc1ccccc1NC(=O)C1=C(C)NC(=O)NC1c1ccccc1[N+](=O)[O-]` (stereo not drawn), with 7.42%; and `CC(C)(C)N1CC(c2nc3ccccc3n2CCOc2ccccc2)CC1=O` (stereo not drawn), with -26.1%; and `Cc1[nH]c2ccccc2c(=O)c1SC(F)(F)C(F)C(F)(F)F` (stereo not drawn), with -5.97%. With `CC(=O)N1CCN(CCN=CC2=C(O)CC(c3ccco3)CC2=O)CC1` (stereo not drawn), the “hERG current change (%, negative = inhibition) at 10uM” value is recorded as 1.17%. Turning to `CCNCCNc1ccc([N+](=O)[O-])c2cccnc12`, the “hERG current change (%, negative = inhibition) at 10uM” value is listed as -22.8%.

As for `COc1ccc(C(CNS(=O)(=O)c2ccc(C)cc2)N2CCN(C)CC2)cc1` (stereo not drawn), the “hERG current change (%, negative = inhibition) at 10uM” value came out at -45.2%. Then `CSc1ncc(C(=O)Nc2cccc(Cl)c2)c(C)n1`, with 10.9%; and `CCCN1CNC(=S)N(Cc2ccccc2)C1`, with 12.2%; and `CCOc1ccc(NC(=O)CN2CCN(CC(=O)Nc3ccccc3OC)CC2)cc1`, with -74.1%. Consider `CSc1ccc(S(=O)(=O)N2CCC(C(=O)Nc3ccccc3C(F)(F)F)CC2)cc1`, for which the “hERG current change (%, negative = inhibition) at 10uM” value is reported as 7.69%. Regarding `O=C(Nc1ccc(Cl)cn1)C1CCCN(c2ncnc3c2nc2n3CCCCC2)C1` (stereo not drawn), the “hERG current change (%, negative = inhibition) at 10uM” value is -57.7%. In the case of `CNC(=O)NC(=O)COC(=O)c1ccc(-n2c(C)ccc2C)cc1`, the “hERG current change (%, negative = inhibition) at 10uM” value was found to be -7.41%. In the case of `Cn1c(=O)c2c(nc(CN3CCC(C(N)=O)CC3)n2CCc2ccccc2)n(C)c1=O`, the “hERG current change (%, negative = inhibition) at 10uM” value is recorded as 4.44%. Take `CCC1Oc2ccc(C)cc2N(CC(=O)N2CCCC2)C1=O` (stereo not drawn): the “hERG current change (%, negative = inhibition) at 10uM” value was 23.2%. With `Cc1cccc(-c2nc3c(c(SCC(=O)N(C)C)n2)CCCC3)c1`, the “hERG current change (%, negative = inhibition) at 10uM” value is -21.5%.

Regarding `Cc1cc(C)nc(NC(=O)Cc2ccc([N+](=O)[O-])cc2)c1`, the “hERG current change (%, negative = inhibition) at 10uM” value is reported as -67.9%. Then `CCc1nnc(SCC(=O)Nc2nccs2)n1CC`, with 18%.

Consider `COC(=O)c1ccc(OC)cc1OCC(=O)N1CCN(c2ccc(F)cc2)CC1`, for which the “hERG current change (%, negative = inhibition) at 10uM” value is recorded as -33%. For `O=c1c2ccccc2oc2cc(C#Cc3ccccn3)ccc12`, the “hERG current change (%, negative = inhibition) at 10uM” value was 7.36%.

With `O=C(C1=C[C@@H](c2coc3ccccc3c2=O)C[C@@H](OCCCCO)O1)N1CCN(Cc2ccc3c(c2)OCO3)CC1`, the “hERG current change (%, negative = inhibition) at 10uM” value turned out to be -49.7%. Then `C=CCCN(Cc1ccccc1)S(=O)(=O)c1ccccc1Br`, with 3.42%; and `CN(C)c1ccc(CNc2ccc3c(c2)ncn3C(C)(C)C)cc1`, with -27.2%; and `Cc1cc(C)cc(NC(=O)C2CCN(S(=O)(=O)c3ccc4c(c3)NC(=O)C(C)S4)CC2)c1` (stereo not drawn), with 8.79%. As for `Cc1[nH]c2ccc(F)cc2c1CCN(Cc1ccncc1)C(=S)Nc1ccc(F)cc1`, the “hERG current change (%, negative = inhibition) at 10uM” value turned out to be -38.4%. `CCOC(=O)c1cnc(SCC(=O)Nc2nc(C)c(C)s2)nc1N`: the “hERG current change (%, negative = inhibition) at 10uM” value was -61.9%. With `Cc1ccc2cccnc2c1NC(=S)NC(=O)c1ccccc1`, the “hERG current change (%, negative = inhibition) at 10uM” value is 17%. On to `CCOC(=O)C1CCCN(S(=O)(=O)c2ccc3c4c(cccc24)C(=O)N3CC)C1` (stereo not drawn), for which the “hERG current change (%, negative = inhibition) at 10uM” value is reported as -63.5%. With `CCc1ccc2nc(SCC(=O)Nc3nnc(C)s3)c(C)cc2c1` the figure was 16%; with `NC(=O)c1cn(-c2ccccc2)nc1-c1cccnc1`, -1.67%; with `CCOC(=O)C1(Cc2cccc(F)c2)CCN(Cc2cnn(CC)c2C)CC1`, -16.6%. With `Cc1ccc(C(=O)c2c3ccccc3[n+]([O-])n2CCC(N)=O)cc1` the figure was -5.98%. For the compound `O=C(NCc1ccco1)/C(=C/c1cccnc1)NC(=O)c1cccc(Br)c1`, the “hERG current change (%, negative = inhibition) at 10uM” value is -59.6%. With `O=C(COC(=O)/C=C/c1cccs1)NC(c1ccccc1)c1ccccc1` the figure was -2.53%. With `O=C(Nc1ccccc1)C1=C[C@@H](c2ccccc2)C[C@@H](OCc2ccc(CO)cc2)O1`, the “hERG current change (%, negative = inhibition) at 10uM” value came out at 2.2%.

Take `Cc1ccc2c(c1)C(c1ccccc1)N(C(=O)c1ccccc1)CC(=O)N2` (stereo not drawn): the “hERG current change (%, negative = inhibition) at 10uM” value is listed as -7.17%.

In the case of `Cc1ccc(-c2cc(C(=O)N3CCOCC3)c3ccccc3n2)cc1`, the “hERG current change (%, negative = inhibition) at 10uM” value is given as -3.91%. Then `N#Cc1cnn2c(-c3ccccc3)ccnc12`, with 2.49%; and `Cc1ccc(C(=O)NCCN2CCOCC2)cc1Cl`, with -17.7%; and `Cc1ccc(NS(=O)(=O)c2ccc(C3CCCCC3)cc2)cc1`, with -10.3%. Then `Cc1ccc2c(c1)N(C(=O)CCC(=O)NCCN1CCOCC1)CCO2`, with -5.63%; and `COc1ccc(C)cc1-n1nnnc1SCc1cc(=O)n2cc(C)ccc2n1`, with -51.1%; and `O=C(c1cc(-c2ccc(Cl)cc2)n(-c2ccc(Cl)cc2Cl)n1)N1CCOCC1`, with -79.6%. Consider `CCc1cc(C(=O)Cc2ccc(F)cc2)c(O)cc1O`, for which the “hERG current change (%, negative = inhibition) at 10uM” value amounted to -12.7%.

Regarding `COc1ccc(CC2(CO)CCN(Cc3ccc(NC(C)=O)cc3)CC2)cc1`, the “hERG current change (%, negative = inhibition) at 10uM” value is -57.4%.

Turning to `COc1ccc(C(CNC(=O)c2cc3ccccc3cc2O)N2CCOCC2)cc1` (stereo not drawn), the “hERG current change (%, negative = inhibition) at 10uM” value was -3.36%. With `CCc1ccc(-c2cc3c(=O)n(CC(=O)NCCCN4CCN(C)CC4)ncn3n2)cc1`, the “hERG current change (%, negative = inhibition) at 10uM” value amounted to -4.24%. On to `O=C(NCc1ccccc1)C(c1ccccn1)N(C(=O)c1csnn1)c1ccccc1F` (stereo not drawn), for which the “hERG current change (%, negative = inhibition) at 10uM” value was determined as -5.45%. With `COc1ccc(S(=O)(=O)N2CCCC(C(=O)N3CCCC3)C2)cc1OC` (stereo not drawn) the figure was 4.14%. Then `COc1cccc(CN2CCN(Cc3cc(OC)c(OC)cc3[N+](=O)[O-])CC2)c1.O=C(O)C(=O)O`, with -46.3%; and `CCOC(=O)C1CCN(C(=O)COc2ccc([N+](=O)[O-])cc2)CC1`, with -60.8%. With `CCN1CCCC1CN(Cc1cc2cc(C)ccc2[nH]c1=O)C(=O)Nc1ccccc1OC` (stereo not drawn) the figure was -60%.

Take `O=C(Nc1nnc(S(=O)(=O)N2CCOCC2)s1)c1ccccc1Br`: the “hERG current change (%, negative = inhibition) at 10uM” value is given as 4.05%.

Regarding `OC(COc1cccc(OCC(O)CN2CCCC2)c1)CN1CCCC1` (stereo not drawn), the “hERG current change (%, negative = inhibition) at 10uM” value was -2.86%. As for `CCC(=O)NC(=S)Nc1ccc(N2CCOCC2)cc1`, the “hERG current change (%, negative = inhibition) at 10uM” value is reported as -2.62%. Consider `CCOC(=O)c1oc2cccc(O)c2c1CN1CCOCC1.Cl`, for which the “hERG current change (%, negative = inhibition) at 10uM” value is given as -17.1%. With `COc1ccc(COc2ccsc2C(=O)Nc2ccc(Cl)cc2)cc1` the figure was 7.17%; with `CCCN(CCC)Cc1c(C(=O)N/N=C/c2ccsc2)nnn1-c1nonc1N`, -14.6%; with `COc1ccc(N=Cc2c(O)n(-c3ccc(OC)cc3)c(=O)c3ccccc23)cc1`, 15.2%. With `COc1ccc(/C=N/NC(=O)CCN2CCCCC2c2cccnc2)cc1Cn1cc([N+](=O)[O-])cn1` (stereo not drawn) the figure was -30.7%; with `Cc1ccc(C)c2[nH]c(=O)c(CN(CCN3CCCC3)C(=O)Nc3cccc(Cl)c3)cc12`, -74.1%.

In the case of `CC(C)c1ccccc1NS(=O)(=O)c1cccs1`, the “hERG current change (%, negative = inhibition) at 10uM” value was 17.8%. Regarding `CCC(=O)c1cn(Cc2ccccc2C#N)c2ccccc12`, the “hERG current change (%, negative = inhibition) at 10uM” value is -24.2%.

As for `COc1ccc(N2CC(C(=O)Nc3ccccc3C(=O)NCc3ccco3)CC2=O)cc1` (stereo not drawn), the “hERG current change (%, negative = inhibition) at 10uM” value is -42%. On to `CCCc1cc(C(=O)NNC(=S)NCC)c2ccccc2n1`, for which the “hERG current change (%, negative = inhibition) at 10uM” value is 18.1%.

As for `Cc1ccccc1C(=O)N1CCC(C(=O)Nc2ccccc2N2CCCC2)CC1`, the “hERG current change (%, negative = inhibition) at 10uM” value is -0.721%. On to `O=C(COC(=O)c1cccc(-n2cnnn2)c1)c1ccccc1`, for which the “hERG current change (%, negative = inhibition) at 10uM” value is on record as -4.63%. As to `CCc1ccc(S(=O)(=O)NCCc2cn3ccc(C)cc3n2)s1`, the “hERG current change (%, negative = inhibition) at 10uM” value is -54.2%.

For `COC(=O)C1=CN(c2cc(C)cc(C)c2)C=C(C(=O)OC)C1c1ccc(OC)c(O)c1`, the “hERG current change (%, negative = inhibition) at 10uM” value is reported as 10.9%. On to `COc1cc(OC)cc(-c2nc3ccccc3c(=O)n2OC(=O)c2ccccc2C)c1`, for which the “hERG current change (%, negative = inhibition) at 10uM” value is listed as 10.6%. As for `Cc1ccc(CSc2nc3ccccc3c(=O)n2CCCC(=O)NCc2ccco2)cc1`, the “hERG current change (%, negative = inhibition) at 10uM” value is reported as -2.71%.

Take `CC(Oc1ccccc1)C(=O)N=C1SC2CS(=O)(=O)CC2N1Cc1ccc(F)cc1` (stereo not drawn): the “hERG current change (%, negative = inhibition) at 10uM” value was -24.6%.

Take `O=C(NCCOc1ccc(Cl)cc1)C1CC(=O)N(c2ccc(F)cc2)C1` (stereo not drawn): the “hERG current change (%, negative = inhibition) at 10uM” value was -69.4%. On to `CN(C1CCCC1)C1CCN(C(=O)CNC(=O)/C=C/c2cccc(C(F)(F)F)c2)CC1`, for which the “hERG current change (%, negative = inhibition) at 10uM” value is on record as -62.6%. Then `Cc1c(C(=O)N(Cc2ccncc2)CC2CCCO2)oc2c(F)cccc12` (stereo not drawn), with -27.1%; and `Cc1ccc(S(=O)(=O)Cc2ccc(C(=O)NCCCN3CCN(C)CC3)o2)cc1`, with 15.6%.
